Here are results for 17 molecules from ChEMBL document CHEMBL1961873, “Compounds: GSK PKIS; Assays: Nanosyn kinase panel” (2012).

Molecules are shown by their SMILES.

Experiment [1] addresses Rho-associated protein kinase 1 (Homo sapiens) (UniProt Q13464). To be noted: at 1 µM.
For experiment [2], the target named is Rho-associated protein kinase 2 (Homo sapiens) (UniProt O75116). To be noted: at 0.1 µM.
Experiment [3] has the same target. Particulars: at 1 µM.
Experiment [4] concerns the target Ribosomal protein S6 kinase alpha-1 (Homo sapiens) (UniProt Q15418). Particulars: at 0.1 µM.
The target is the same in experiment [5]. Particulars: at 1 µM.
Experiment [6] addresses Ribosomal protein S6 kinase alpha-3 (Homo sapiens) (UniProt P51812). To be noted: at 0.1 µM.
Experiment [7] has the same target. Particulars: at 1 µM.
The target of experiment [8] is Ribosomal protein S6 kinase alpha-2 (Homo sapiens) (UniProt Q15349). Particulars: at 0.1 µM.
The target is the same in experiment [9]. Particulars: at 1 µM.
Experiment [10] concerns the target Ribosomal protein S6 kinase alpha-6 (Homo sapiens) (UniProt Q9UK32). To be noted: at 0.1 µM.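 Further: reported value is the mean inhibition of RSK4, from the GSK PKIS kinase inhibitor screen.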

Sequence of Rho-associated protein kinase 1 (Homo sapiens) (Q13464 2-1354 limits assumed): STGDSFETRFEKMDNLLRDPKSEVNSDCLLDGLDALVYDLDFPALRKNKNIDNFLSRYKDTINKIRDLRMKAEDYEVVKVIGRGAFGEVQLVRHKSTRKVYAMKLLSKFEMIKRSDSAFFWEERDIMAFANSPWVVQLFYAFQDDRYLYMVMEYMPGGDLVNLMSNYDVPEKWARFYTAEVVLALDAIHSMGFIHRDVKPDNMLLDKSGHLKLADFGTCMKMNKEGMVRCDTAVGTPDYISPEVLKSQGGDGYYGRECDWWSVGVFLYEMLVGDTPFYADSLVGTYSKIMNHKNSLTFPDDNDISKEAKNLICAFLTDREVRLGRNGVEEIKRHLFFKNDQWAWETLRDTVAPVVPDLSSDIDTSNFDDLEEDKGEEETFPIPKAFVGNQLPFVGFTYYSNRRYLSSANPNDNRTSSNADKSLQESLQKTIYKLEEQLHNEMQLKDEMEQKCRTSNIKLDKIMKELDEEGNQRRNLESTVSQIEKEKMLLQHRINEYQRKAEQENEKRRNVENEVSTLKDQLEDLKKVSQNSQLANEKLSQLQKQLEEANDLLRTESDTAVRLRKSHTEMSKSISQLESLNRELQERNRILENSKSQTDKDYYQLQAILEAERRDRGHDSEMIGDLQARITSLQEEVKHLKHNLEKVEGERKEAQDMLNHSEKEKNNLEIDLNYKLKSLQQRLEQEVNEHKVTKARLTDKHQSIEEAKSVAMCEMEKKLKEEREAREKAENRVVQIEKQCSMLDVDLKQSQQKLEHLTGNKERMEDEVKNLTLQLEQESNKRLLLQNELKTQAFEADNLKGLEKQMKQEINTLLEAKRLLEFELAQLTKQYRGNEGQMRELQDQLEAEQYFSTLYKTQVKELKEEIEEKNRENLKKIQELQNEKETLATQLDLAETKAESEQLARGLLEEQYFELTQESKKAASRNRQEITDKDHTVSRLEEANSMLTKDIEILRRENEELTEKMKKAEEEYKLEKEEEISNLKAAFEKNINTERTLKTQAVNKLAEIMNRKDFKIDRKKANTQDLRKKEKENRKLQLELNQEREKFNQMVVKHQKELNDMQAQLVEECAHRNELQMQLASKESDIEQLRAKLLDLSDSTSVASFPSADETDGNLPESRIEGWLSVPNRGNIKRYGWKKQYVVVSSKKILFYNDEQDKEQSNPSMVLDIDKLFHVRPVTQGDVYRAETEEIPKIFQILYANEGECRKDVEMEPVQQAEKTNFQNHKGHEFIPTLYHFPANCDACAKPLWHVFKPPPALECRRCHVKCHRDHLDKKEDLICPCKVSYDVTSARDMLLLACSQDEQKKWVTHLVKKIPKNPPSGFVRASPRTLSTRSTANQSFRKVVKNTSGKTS
Sequence of Ribosomal protein S6 kinase alpha-6 (Homo sapiens) (Q9UK32 whole entry): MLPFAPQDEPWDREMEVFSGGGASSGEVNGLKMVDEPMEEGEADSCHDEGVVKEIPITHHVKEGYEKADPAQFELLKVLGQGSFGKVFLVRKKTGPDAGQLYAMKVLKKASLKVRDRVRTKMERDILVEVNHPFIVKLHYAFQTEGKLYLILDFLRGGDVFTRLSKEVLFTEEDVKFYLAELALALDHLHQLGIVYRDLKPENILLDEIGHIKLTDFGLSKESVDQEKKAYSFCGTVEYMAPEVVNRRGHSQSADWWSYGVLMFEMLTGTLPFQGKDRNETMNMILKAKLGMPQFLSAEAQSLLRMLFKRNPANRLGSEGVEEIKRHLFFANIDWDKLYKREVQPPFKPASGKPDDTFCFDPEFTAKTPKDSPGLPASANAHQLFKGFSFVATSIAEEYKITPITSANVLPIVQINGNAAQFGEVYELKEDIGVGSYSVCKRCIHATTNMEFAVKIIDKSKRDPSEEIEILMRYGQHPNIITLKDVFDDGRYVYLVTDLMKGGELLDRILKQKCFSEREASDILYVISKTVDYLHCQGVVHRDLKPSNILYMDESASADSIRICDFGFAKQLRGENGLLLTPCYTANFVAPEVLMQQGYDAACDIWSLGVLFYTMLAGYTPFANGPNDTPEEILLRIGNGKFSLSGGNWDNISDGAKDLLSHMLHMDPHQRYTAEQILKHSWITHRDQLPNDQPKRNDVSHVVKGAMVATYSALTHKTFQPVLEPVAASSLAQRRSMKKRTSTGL
Sequence of Rho-associated protein kinase 2 (Homo sapiens) (O75116 whole entry, looked up): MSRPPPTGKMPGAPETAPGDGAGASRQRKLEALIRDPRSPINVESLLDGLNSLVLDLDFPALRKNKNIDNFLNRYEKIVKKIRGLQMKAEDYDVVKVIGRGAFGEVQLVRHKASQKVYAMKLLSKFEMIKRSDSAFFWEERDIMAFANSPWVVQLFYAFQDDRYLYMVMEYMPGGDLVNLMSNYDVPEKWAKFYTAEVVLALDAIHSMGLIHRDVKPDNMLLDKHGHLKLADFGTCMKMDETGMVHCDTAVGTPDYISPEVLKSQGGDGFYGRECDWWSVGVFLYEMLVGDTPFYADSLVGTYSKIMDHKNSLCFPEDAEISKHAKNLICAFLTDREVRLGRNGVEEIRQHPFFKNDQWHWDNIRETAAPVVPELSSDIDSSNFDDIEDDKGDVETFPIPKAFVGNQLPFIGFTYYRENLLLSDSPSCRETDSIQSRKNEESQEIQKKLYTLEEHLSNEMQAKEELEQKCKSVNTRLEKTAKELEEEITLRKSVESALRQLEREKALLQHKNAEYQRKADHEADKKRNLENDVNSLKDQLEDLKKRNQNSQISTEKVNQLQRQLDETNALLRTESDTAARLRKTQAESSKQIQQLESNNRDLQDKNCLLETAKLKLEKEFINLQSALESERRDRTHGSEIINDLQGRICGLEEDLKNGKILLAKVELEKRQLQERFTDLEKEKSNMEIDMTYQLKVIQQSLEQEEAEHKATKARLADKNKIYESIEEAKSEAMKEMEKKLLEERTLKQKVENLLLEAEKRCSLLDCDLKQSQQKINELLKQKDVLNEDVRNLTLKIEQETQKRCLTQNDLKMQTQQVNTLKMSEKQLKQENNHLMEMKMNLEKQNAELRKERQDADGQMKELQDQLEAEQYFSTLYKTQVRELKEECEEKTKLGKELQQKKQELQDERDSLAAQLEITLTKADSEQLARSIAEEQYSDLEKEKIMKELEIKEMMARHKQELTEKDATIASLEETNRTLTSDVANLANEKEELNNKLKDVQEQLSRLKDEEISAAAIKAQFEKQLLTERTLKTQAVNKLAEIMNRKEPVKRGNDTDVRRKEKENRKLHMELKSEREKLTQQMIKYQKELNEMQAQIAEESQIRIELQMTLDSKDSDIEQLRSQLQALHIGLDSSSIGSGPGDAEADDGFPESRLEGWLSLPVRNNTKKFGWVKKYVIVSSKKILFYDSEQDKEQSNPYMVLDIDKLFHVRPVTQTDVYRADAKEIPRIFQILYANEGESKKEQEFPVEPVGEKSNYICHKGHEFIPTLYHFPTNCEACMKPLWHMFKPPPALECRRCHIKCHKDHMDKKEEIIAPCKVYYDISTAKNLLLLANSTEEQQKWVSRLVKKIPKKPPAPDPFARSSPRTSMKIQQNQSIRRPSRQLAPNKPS
Sequence of Ribosomal protein S6 kinase alpha-2 (Homo sapiens) (Q15349 whole entry): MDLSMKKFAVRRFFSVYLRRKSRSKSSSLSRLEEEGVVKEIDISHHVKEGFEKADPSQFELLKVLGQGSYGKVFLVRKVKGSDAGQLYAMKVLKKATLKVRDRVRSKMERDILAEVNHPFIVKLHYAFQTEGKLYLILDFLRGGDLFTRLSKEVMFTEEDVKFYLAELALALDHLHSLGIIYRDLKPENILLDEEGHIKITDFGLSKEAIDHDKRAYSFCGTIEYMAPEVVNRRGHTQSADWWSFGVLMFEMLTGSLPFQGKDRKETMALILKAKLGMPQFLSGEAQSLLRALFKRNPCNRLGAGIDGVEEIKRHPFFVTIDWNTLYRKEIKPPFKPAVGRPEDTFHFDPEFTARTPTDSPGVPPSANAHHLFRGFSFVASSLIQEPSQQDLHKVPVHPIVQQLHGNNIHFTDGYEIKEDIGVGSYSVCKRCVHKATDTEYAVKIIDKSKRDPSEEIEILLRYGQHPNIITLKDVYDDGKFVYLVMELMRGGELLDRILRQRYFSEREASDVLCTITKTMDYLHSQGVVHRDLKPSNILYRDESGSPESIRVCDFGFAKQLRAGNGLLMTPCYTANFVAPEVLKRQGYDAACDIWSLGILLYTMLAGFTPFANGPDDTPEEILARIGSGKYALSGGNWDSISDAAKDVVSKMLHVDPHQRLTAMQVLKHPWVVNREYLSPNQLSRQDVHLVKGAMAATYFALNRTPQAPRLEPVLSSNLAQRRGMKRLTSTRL
Sequence of Ribosomal protein S6 kinase alpha-3 (Homo sapiens) (P51812 whole entry): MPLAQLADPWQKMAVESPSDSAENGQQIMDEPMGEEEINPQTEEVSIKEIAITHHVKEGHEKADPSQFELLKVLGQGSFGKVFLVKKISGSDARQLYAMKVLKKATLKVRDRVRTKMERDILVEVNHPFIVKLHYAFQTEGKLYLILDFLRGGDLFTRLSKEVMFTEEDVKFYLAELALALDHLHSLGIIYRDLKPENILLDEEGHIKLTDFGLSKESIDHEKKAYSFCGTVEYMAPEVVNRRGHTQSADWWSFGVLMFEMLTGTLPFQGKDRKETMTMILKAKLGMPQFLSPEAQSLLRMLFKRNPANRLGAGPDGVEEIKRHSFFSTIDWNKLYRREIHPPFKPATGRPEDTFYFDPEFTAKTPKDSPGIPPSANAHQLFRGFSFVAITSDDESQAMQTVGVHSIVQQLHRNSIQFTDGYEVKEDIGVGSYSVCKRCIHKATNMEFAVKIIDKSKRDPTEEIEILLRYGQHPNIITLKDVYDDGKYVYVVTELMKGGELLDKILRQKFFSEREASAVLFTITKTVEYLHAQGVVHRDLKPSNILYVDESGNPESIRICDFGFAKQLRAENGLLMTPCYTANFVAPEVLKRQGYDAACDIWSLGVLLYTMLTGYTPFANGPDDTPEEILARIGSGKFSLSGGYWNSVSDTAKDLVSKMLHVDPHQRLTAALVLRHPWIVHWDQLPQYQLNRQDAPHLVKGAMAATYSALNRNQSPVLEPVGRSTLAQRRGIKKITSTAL

As for `CC(C)COC(=O)c1ccc2c(c1)/C(=C/Nc1ccc(S(N)(=O)=O)cc1)C(=O)N2`, the inhibition in [1] is 30.2%; in [2] it was 6.15%; in experiment [3] it was 43.9%; in [4] it was 6.23%; in [5] it was 32.4%; in experiment [6] it was 7.27%. For the same molecule, the inhibition in experiment [7] is 36%; in experiment [8], 5.76%; in experiment [9], 35.5%; in [10], 4.96%.

With `Fc1ccc(-c2nn3ncccc3c2-c2ccnc(Nc3ccc4c(c3)OCCO4)n2)cc1`, the inhibition in experiment [1] is 1.7%; in experiment [2], 1.49%; in experiment [3], 2.36%; in [4], 1.15%; in experiment [5], 4.94%; in experiment [6] it was 0.37%. Besides, the inhibition was 1.36% in [7], 2.3% in experiment [8], 4.22% in [9] and 2.06% in [10].

For `CCn1c(-c2nonc2N)nc2cnc(Oc3cccc(NC(=O)c4ccc(N(C)C)cc4)c3)cc21`, the inhibition in [1] turned out to be 87.1%; in experiment [2] it was 85.5%; in experiment [3], 86%; in experiment [4], 26.1%; in experiment [5] it was 68.3%; in experiment [6], 12.7%. The inhibition in experiment [7] amounted to 52.8%; in experiment [8], 17.4%; in experiment [9], 63.6%; in [10] it was 2.31%.

For the molecule `Nc1ncc(-c2cccc(S(N)(=O)=O)c2)c2scc(-c3ccc(F)c(Cl)c3)c12`, the inhibition in experiment [1] was 1.47%; in experiment [2], 2.98%; in [3], 2.92%; in experiment [4], 2.93%; in experiment [5], 6.15%; in experiment [6] it was 2.5%. The inhibition was determined as 2.98% in experiment [7], 3.17% in [8], 2.68% in experiment [9] and 2.34% in experiment [10].

On to `N#Cc1c(NC(=O)c2ccc(F)cc2)sc2c1CCCC2`, for which the inhibition in experiment [1] is 1.82%; in [2] it was 0.42%; in experiment [3], 2.62%; in experiment [4], 1.41%; in experiment [5] it was 2.35%; in experiment [6], 0.9%. Moreover, the inhibition in experiment [7] is 2.51%; in [8], -0.44%; in [9] it was 1.7%; in experiment [10], -0.96%.

For the molecule `CCCN(CCS(C)(=O)=O)Cc1ccc(-c2ccc3ncnc(Nc4ccc(OCc5cccc(F)c5)c(Cl)c4)c3c2)o1`, the inhibition in experiment [1] came out at 0.05%; in experiment [2], 1.92%; in [3], 2.01%; in [4] it was 1.36%; in [5] it was 0.68%; in [6], 0.4%. In addition, the inhibition in [7] came to 0.24%; in experiment [8], 1.59%; in [9], 1.46%; in [10], 1.43%.

For the molecule `COc1ccc(-c2cc3c(N)ncnc3o2)cc1`, the inhibition in experiment [1] was 1.74%; in experiment [2] it was 0.73%; in experiment [3], 1.85%; in [4], 1.04%; in experiment [5], 0.11%; in experiment [6], 1.43%. Also, the inhibition in experiment [7] is 2.31%; in experiment [8] it was -0.65%; in [9], 0.29%; in [10], -0.28%.

Turning to `NC(=O)c1sc(-n2cnc3ccc(C(F)(F)F)cc32)cc1OCc1ccccc1Br`, the inhibition in [1] was determined as 3.95%; in experiment [2], 2.8%; in [3], 4.98%; in experiment [4], 2.63%; in experiment [5], 4.25%; in experiment [6] it was 0.56%. Also, the inhibition in experiment [7] turned out to be 2.48%; in experiment [8], 0.97%; in [9], 3.47%; in [10], 0.36%.

For the molecule `COC(=O)Nc1nc2ccc(S(=O)(=O)c3ccc(NC(=O)Nc4cc(C(F)(F)F)ccc4F)cc3)cc2[nH]1`, the inhibition in [1] is 2.05%; in [2], 1.37%; in experiment [3], -0.72%; in experiment [4], 1.38%; in experiment [5], 0.31%; in [6] it was 0.77%. Moreover, the inhibition in [7] worked out at 0.41%; in [8] it was 1.99%; in experiment [9], 2.47%; in experiment [10], 0.08%.

Regarding `O=C(Nc1n[nH]c2cc(-c3ccc(F)cc3)ccc12)C1CC1`, the inhibition stood at 9.51% in experiment [1]; 7.81% in experiment [2]; 9.75% in experiment [3]; 6.62% in experiment [4]; 9.5% in experiment [5]; 4.78% in experiment [6]. The inhibition in experiment [7] amounted to 9.26%; in experiment [8] it was 3.68%; in experiment [9], 6.96%; in experiment [10], 1.52%.

Take `COc1cccc(-n2ncc3c(N/N=C/c4ccc(F)cc4)ncnc32)c1`: the inhibition in experiment [1] was 1.49%; in experiment [2] it was 4.65%; in experiment [3], 6.14%; in experiment [4], 2.21%; in [5] it was 4.62%; in [6], 1.27%. Further, the inhibition in experiment [7] came to 2.74%; in experiment [8], 0.94%; in experiment [9] it was 3.3%; in experiment [10] it was 1.4%.

For the molecule `CC(C)(CO)CNC(=O)c1ccc2c(c1)/C(=N/Nc1ccc(S(N)(=O)=O)cc1)C(=O)N2`, the inhibition in [1] was 5.01%; in [2], 0.95%; in [3] it was 10.3%; in [4] it was 0.63%; in [5], 3.49%; in experiment [6], 0.73%. Also, the inhibition was determined as 4.41% in experiment [7], 0.48% in experiment [8], 6.29% in experiment [9] and 1.62% in experiment [10].

On to `CS(=O)(=O)CCNCc1ccc(-c2ccc3ncnc(Nc4ccc(OCc5ccccc5)c(C(F)(F)F)c4)c3c2)o1`, for which the inhibition in [1] was 2.14%; in experiment [2] it was 2.7%; in [3], 2.3%; in [4] it was 0.89%; in [5], 1.86%; in experiment [6] it was 1.54%. The inhibition in experiment [7] came out at 1.72%; in experiment [8] it was 2.31%; in [9] it was 2.74%; in [10] it was 0.89%.

Consider `CCc1nn2ncccc2c1-c1ccnc(NC2CC2)n1`, for which the inhibition in [1] was 1.83%; in experiment [2], 1.74%; in experiment [3], 2.93%; in experiment [4], 1.29%; in experiment [5], 2.08%; in experiment [6], 1.54%. Also, the inhibition in experiment [7] came out at 0.91%; in experiment [8] it was 3.18%; in experiment [9] it was 2.75%; in experiment [10] it was 1.44%.

`CCN(CC)S(=O)(=O)c1ccc(OC)c(Nc2ncc(-c3ccccc3)o2)c1`: the inhibition in [1] worked out at 2.02%; in experiment [2] it was 1.64%; in experiment [3], 2.3%; in experiment [4], 0.82%; in [5], 5.22%; in [6] it was 0.74%. Besides, the inhibition was -0.03% in [7], 0.64% in [8], 1.51% in experiment [9] and 1.64% in experiment [10].

In the case of `CCn1c(-c2nonc2N)nc2ccccc21`, the inhibition in experiment [1] was determined as 36.6%; in experiment [2] it was 9.34%; in experiment [3], 42.6%; in [4], 18%; in experiment [5], 58.3%; in experiment [6], 7.22%. Besides, the inhibition in experiment [7] was determined as 36.2%; in experiment [8], 19.1%; in experiment [9] it was 68.5%; in experiment [10], 1.71%.

For `CCCN1CCC(c2ccc(Nc3nc(Nc4cc(F)ccc4C(N)=O)c4cc[nH]c4n3)c(OC)c2)CC1`, the inhibition is 64.6% in [1]; 19.9% in experiment [2]; 69.8% in experiment [3]; 37.4% in experiment [4]; 69.7% in [5]; 26.5% in experiment [6]. The inhibition in experiment [7] worked out at 66.8%; in [8], 12%; in experiment [9], 53.5%; in experiment [10] it was 23.4%.
